In ChEMBL document CHEMBL4513216, “Probing the Open Global Health Chemical Diversity Library for Multistage-Active Starting Points for Next-Generation Antimalarials” (ACS Infect Dis, 2020):
Hit rate of the full screen: of about 69,000 compounds, about 8,600 (12%) showed an effect of 50% or more. This is one part of a sample in which strong results are shown more often than they occur.

What follows are compounds tested on Plasmodium berghei (assay: Screen against P. berghei liver stage (PbLuc), transformed with Luciferase, at 10uM). Details: tested at 10 uM.
Format: functional, HepG2

Structure (SMILES) | INHIBITION [%]
Cc1cc(C(=O)N2C[C@@H]3CC[C@H]2CN(Cc2ccccn2)C3)nc(N)n1 | 4.59
CCOc1ccc(C2SCC(=O)Nc3c2c(=O)[nH]n3C(CC)CC)cc1 (configuration not stated) | -19.7
CC(=O)N1CCCN(S(=O)(=O)c2cc3ccccc3o2)CC1 | 16.6
Cn1c(CCCNC(=O)Nc2cn[nH]c2)nc2ccccc21 | -7.66
Cc1cc(NC2CCCN(Cc3ccc(F)cc3)C2)n2nc(C)cc2n1 (configuration not stated) | 67.3
CCOCc1ccccc1NC(=O)NC1CCN(C2CCCC2)C1 (configuration not stated) | 58.6
O=C(NCc1sc2ccccc2c1Cl)c1cc2n(n1)CCNC2 | 25.1
CO[C@H]1CCN(S(=O)(=O)c2cccnc2)[C@@H]2CN(CC3CC3)C[C@H]12 | 52
CCC(=O)N1CCN(Cc2cnc(C)nc2)[C@H]2CS(=O)(=O)C[C@H]21 | 53.1
CCc1nnc(SCC(=O)N2C[C@H]3CC[C@@H](C2)N(CC=C(C)C)C3)[nH]1 | 26.7
Cc1nc(CN(C)C2CCN(Cc3nnc(C4CC4)o3)C2)no1 (configuration not stated) | -55.4
Cc1nnc(N2CC[C@H](OCC3CC3)[C@@H](Cc3ccccc3)C2)s1 | 41.4
Cc1noc(C)c1CN(C)CCc1nc(-c2cccc(Cl)c2)no1 | 88.1
CN(Cc1cscn1)C1CCCN(c2cccnn2)C1 (configuration not stated) | 15.5
OCCN1CCCCC1C1OCCO1 (configuration not stated) | -45.2
Clc1ccccc1-c1nnc(CN2CCCC2Cn2cncn2)o1 (configuration not stated) | 27.4
O=c1c2c[nH]c(N3CCCCC3)nc-2cn1-c1ccc2c(c1)OCO2 | -22.9
O=C(CN1CCC(c2ccnn2CCO)CC1)NCc1cccs1 | 10.8
Cc1cc(C)n2cc(CN3CCC(N4CCN(C)C4=O)CC3)nc2n1 | 39.1
COc1cccc2c1OCC(C(=O)NCCc1nnc(N)s1)C2 (configuration not stated) | 43.4
c1ccc(Cn2ccnc2CN2CCCC2c2noc(C3CC3)n2)cc1 (configuration not stated) | 18.6
Cc1nc(C)n(CC2CCCN2CC(=O)Nc2c(C)n[nH]c2C)n1 (configuration not stated) | 29.305
CC(C)c1nsc(N2CCS(=O)(=O)CC2)n1 | -16.3

Structure (SMILES) | INHIBITION [%]
COC(=O)CC(C)(C)CC(=O)N1CCC(C(F)(F)F)CC1 | 24.6
Cc1cc(C)nc(NC2CC(=O)N(C)C2)n1 (configuration not stated) | 63.3
NC(=O)c1cc(CC2CCCN(Cc3cnccn3)CC2)ncn1 (configuration not stated) | -0.232
COc1ncccc1CN1C[C@@H]2COC[C@]2(COc2cccnc2)C1 | -2.17
Cc1nn(C)c(C)c1-c1cnc(CC2CCNCC2)cn1 | 21.1
Cc1nc(C)c(C(=O)N2CCc3[nH]nc(COc4ccccc4)c3C2)s1 | 49.5
Cn1nccc1C(=O)N1CCC2(CC1)COC(COc1ccccn1)C2 (configuration not stated) | 8.64
COc1ccc(C(C)NCc2c[nH]nc2C)cc1OC (configuration not stated) | -43
Cc1ccc(OC2CCN(S(=O)(=O)N(C)C)CC2)nc1 | 35.4
O=S(=O)(CCOc1ccc(F)cc1)Nc1cnn(CC(F)F)c1 | -6.85
Cc1cc(-c2cnc(N3CCCC(C)C3)nc2-c2cccnc2C)on1 (configuration not stated) | 64.3
Cc1ccc(N2CCCN(C(=O)CCCn3ccnc3C)CC2)nn1 | 7.18
Cc1cc(C)n(CC2CCCN2CC(=O)N(C)Cc2ccco2)n1 (configuration not stated) | 4.71
c1cc(OCc2ccc3c(c2)OCCO3)ccc1CNC1CC1 | 25.3
COC(=O)c1ccc(-c2ccc(/C=C3\C(=O)NC(=N)N3C)o2)cc1 | 34.2
CC(C)N1CCCC1c1cc(CO)[nH]n1 (configuration not stated) | 9.585
Cc1nc(C)n(CC2CN(c3nnc(C)c(C)c3C#N)CCO2)n1 (configuration not stated) | -27.3
Cc1noc(C)c1CCC(=O)N1CCOCC1CCc1cnccn1 (configuration not stated) | 25.8
Cn1cc(CN2CC[C@]3(C[C@H](Oc4ccccn4)CO3)C2)cn1 | 51.4
N#Cc1ccc(S(=O)(=O)NC(=O)c2ccc3c(c2)COC3)cc1 | 6.61
Fc1ccc(OCCCN2CCCC(Cn3cncn3)C2)cc1 (configuration not stated) | 5.9
COCC(=O)NC1CC2(CCN(CCF)CC2)Oc2ccccc21 (configuration not stated) | -5.94
Cc1nn(-c2ncccn2)c2c1C(c1cnn(C)c1)SCC(=O)N2 (configuration not stated) | 61

Structure (SMILES) | INHIBITION [%]
CC(=O)N1CCCN(C(=O)NC(C)c2ccc(C)o2)CC1 (configuration not stated) | 11.3
CCC(Nc1cccc(OC)c1)C(=O)NCc1ccc2c(c1)OCO2 (configuration not stated) | 36.4
CCc1cnc(N2CCC3(CC2)CN(c2cccnc2)C(=O)CO3)nc1 | 47.2
CN1CCN(C[C@H]2OC[C@@H]3CCN(C(=O)c4cnccn4)C[C@@H]32)CC1 | 31.4
CO[C@H]1CN(Cc2cc(F)ccc2F)CC[C@@]12CCCO2 | -9.27
CCNc1nc2cn(-c3ccc(C)c(C)c3)c(=O)c-2c[nH]1 | -31.1
O=C(COc1ccc(Cl)cc1)Nc1cnc(N2CCOCC2)nc1 | 52.7
OCCOCc1n[nH]c2c1CN(Cc1cccs1)C2 | 58.5
CC1(c2ncc(CN3CCOCC3)cn2)CCCCO1 (configuration not stated) | 18.04
O=C(COc1cccc2c1CCC2=O)NCCOc1ccccc1 | 41.8
CC(NCc1nnc2n1CCCC2)C(=O)N1CCc2sccc2C1 (configuration not stated) | -21.9
CCNC(=O)C(C)NC(=O)Nc1ccccc1SC(F)(F)F (configuration not stated) | 65
O=C(C1CC1)N1C[C@H]2CNC[C@@]2(C(=O)NCCCc2ccccc2)C1 | 32.5
CN1CCN(C2COC3(CCN(Cc4cccs4)CC3)C2)CC1 (configuration not stated) | 1.94
CN1CC2(CCCN(C(=O)Cc3cccc(O)c3)C2)OC1=O (configuration not stated) | 16.3
CN(C)C(=O)N1C[C@@H]2COC[C@]2(c2nnc(C3CC3)o2)C1 | 54.7
NC(=O)c1csc(N2C[C@@H](CN3CCC(O)CC3)[C@@H](CO)C2)n1 | 19.6
COc1ncccc1CNC(=O)NCCNS(C)(=O)=O | -9.37
CN1CCC/C1=N\S(=O)(=O)c1ccc(NC(=O)c2ccco2)cc1 | -67.3
CCN(CC)C(=O)CCNC(=O)N(C)Cc1ccc(SC)c(OC)c1 | 8.97
O=C1[C@H]2CN(Cc3cccs3)C[C@H]2CN1c1ccsc1 | 14.8
